# Assay results: ChEMBL document CHEMBL3988442, “University of Dundee, Small-Polar-MMV Screening Library” (2021)
# Out of some 53,000 compounds screened, about 900 (1.7%) showed an effect of 50% or more. Only a selection was taken, and strong results are over-represented in it overall.
# Test system: Mycobacterium tuberculosis
# Test: Cornell - Phenotypic assay to identify agents that inhibit growth of Mycobacterium tuberculosis
# Type: functional
# Design: scale not given: direction of the effect not stated beside the values
# Details: 10 mM as filed; unlikely as a test dose
row,Structure (SMILES),Percent Effect [%]
1,CCOCCCn1c(NC(=O)c2cnn(C)c2)nc2ccccc21,87.33
2,CCc1nc2ccccc2c(=O)n1CC1(O)CCN(C(=O)COC)CC1.Cl,10.94
3,CCn1nnc(NCc2ccc(-c3ccc(Br)cc3)o2)n1,69.94
4,CC(=O)c1ccc(C(=O)NCc2cccnc2N2CCCC(O)C2)s1 (stereo not drawn),26.17
5,CNc1cccc(C2CN(C(=O)c3c[nH]cn3)CCO2)n1 (stereo not drawn),6.6
6,CC(Cn1cccn1)NC(=O)Nc1ccc(N(C)C)nc1 (stereo not drawn),-5.183
7,COc1cccc(NC(=O)N2CC[C@@H]3CN(C)S(=O)(=O)[C@@H]3CC2)c1,-43.46
8,COCC(=O)N1CCCC(c2nc(N)ncc2-c2cccc(F)c2)C1 (stereo not drawn),3.898
9,Cc1ccc(S(=O)(=O)NCC(O)c2ccoc2)s1 (stereo not drawn),10.79
10,CC(C)Sc1ncccc1C(=O)NCc1ccc(O)cc1,-23.95
11,c1ccc(-c2nc3c(c(NCCc4c[nH]cn4)n2)CCNC3)cc1,96.35
12,Fc1cnc(N2CCC3(CC2)CC(OCc2cccnc2)CO3)nc1.O=C(O)C(F)(F)F.O=C(O)C(F)(F)F (stereo not drawn),8.704
13,OCC(CO)N1CCCC(Cc2ccnc(Nc3ccccn3)c2)C1 (stereo not drawn),10.34
14,COCCC(=O)N1CCCC([C@@H]2C[C@H](C(F)F)n3ncnc3N2)C1 (stereo partly drawn),3.93
15,CCOc1cccc(COC(=O)c2cscn2)n1,94.28
16,N#Cc1cc(NS(=O)(=O)c2cc(C(=O)O)cc(Cl)c2Cl)ccc1F,13.91
17,CNC(=O)c1ccc(C2CN(C(=O)c3scnc3C)CCO2)nc1 (stereo not drawn),-17.28
18,CS(=O)(=O)c1cn[nH]c1C1CCCCN1C(=O)c1cncs1 (stereo not drawn),-10.78
19,Cc1nc(-c2cccc(N3CCC(NC4CCOCC4)CC3)c2)cs1,35.61
20,Cc1nc(-c2cc(C(=O)O)co2)cs1,58.57
21,FC(F)c1nnc2ccc(N3CCC4(CCCCC4)C3)nn12,52.01
22,CCN1N=C(C(=O)N2CCCC(c3nc(C)c(C)s3)C2)CCC1=O (stereo not drawn),-28.99
23,CCC(=O)NC(Cc1cc(N(C)C)nc(C2CC2)n1)c1ccccc1 (stereo not drawn),47.48
24,Cl.Clc1cccc(N[C@H]2CCCN[C@H]2Cc2ccccc2)c1,107
25,CCN1CCCc2cc(CN3CCc4c(nc(C)[nH]c4=O)C3)ccc21,3.807

row,Structure (SMILES),Percent Effect [%]
1,Cc1ccc(CN(CCCn2ccnc2)Cc2cccs2)s1.O=C(O)CC(O)(CC(=O)O)C(=O)O,40.45
2,COCCN(Cc1ccco1)Cc1nc(-c2ccsc2)no1,-23.17
3,CCOCC1CN(Cc2cnn(C)c2)Cc2ncn(C)c21 (stereo not drawn),21.37
4,O=C(NC1CC1)C1(Cc2ccccc2-c2ccncc2)CCOCC1,-4.384
5,Cc1ccc(CN2CCC3(CC2)C(=O)Nc2ccccc23)s1.O=C(O)C(F)(F)F,18.05
6,CC(NC(=O)NCCNc1ccccn1)c1cccs1 (stereo not drawn),-14.12
7,Cc1ncc(CNC(=O)Cc2ccsc2)c(C2CCCN2C)n1 (stereo not drawn),11.73
8,CCOC(=O)CNC(=O)c1scnc1C,8.54
9,Cc1n[nH]c(C)c1S(=O)(=O)N1CCC(Oc2cnccn2)CC1,6.999
10,Cc1cnc(CCNC(=O)NCCc2ccc(O)cc2)s1,16.98
11,CCC(C(=O)N(C)C)n1ccc2ncccc2c1=O (stereo not drawn),6.503
12,COc1cccc2cc(CNCc3ccnc(N4CCOCC4)c3)oc12,-7.276
13,Cn1ccnc1-c1ccc(NCC2COc3ccccc3O2)nn1 (stereo not drawn),75.27
14,Cc1cc(OCC(=O)NC(C)c2ccc(N3CCOCC3)cc2)no1 (stereo not drawn),4.093
15,CC(C)(C)NS(=O)(=O)c1cc(NC(=O)C2CC2)ccc1F,50.55
16,Cc1nn(C)cc1-c1cc(C(=O)NCC(C)(C)c2cccc(F)c2)n[nH]1,26.97
17,COc1ccc(-c2cc(C(=O)N3N=C(C)CC3(O)C(F)(F)F)[nH]n2)cc1 (stereo not drawn),-4.762
18,CCc1sc(-c2nnc(CNCCn3cc(C)cn3)o2)cc1C,69.26
19,NC(=O)c1ccc(OCC(=O)N2CCCC2c2ccc[nH]2)cc1 (stereo not drawn),-7.16
20,O=C(Nc1ccccn1)c1csc(NC2CCCC2)n1,105.8
21,O=C(O)c1cnc(N2CCCC2)nc1COc1ccc(F)cc1,38.38
22,COc1cccc(CC(C)NC(=O)NCc2ccn(C)c2)c1 (stereo not drawn),85.29
23,CCc1cnc(N2C[C@H]3C[C@H](C(=O)N4CCOCC4)[C@@H](C2)O3)nc1.O=C(O)C(F)(F)F,10.32
24,CC(C)c1nc2oc(C(=O)N3CCOCC3)c(N)c2c2c1CCCC2,5.641
25,NC(=O)C1CCCN(c2ccc(CNC(=O)c3cnsn3)cc2)C1 (stereo not drawn),-38.73

row,Structure (SMILES),Percent Effect [%]
1,COc1ccccc1NC(=O)Cn1c(=O)nc(N)c2cc(C)sc21,-16.18
2,Cc1ccc(C2CSCCN2C(=O)c2cccs2)o1 (stereo not drawn),-1.514
3,CS(=O)(=O)N1CCCC(c2nc(-c3ccccc3)c[nH]2)C1 (stereo not drawn),4.975
4,CC(C)CC(=O)Nc1ccc(Oc2ccsc2C(=O)O)cc1,38.91
5,Cc1ccc(N2N=C(C(=O)NCC3CC3)S(=O)(=O)c3cccnc32)cc1,11.26
6,Cc1cn2c(n1)CCC(NC(=O)Cn1cncn1)C2 (stereo not drawn),-12.63
7,O=C(NCCc1c[nH]c2ccccc12)C1(n2cnnn2)CCCCC1,25.7
8,O=C(Cc1csc(-c2ccoc2)n1)NCCC(=O)N1CCCCC1,-18.79
9,CCOc1cccc2c1OCC(C(=O)NS(=O)(=O)Cc1ccccc1)=C2,106.8
10,O=C(c1cc(C2CC2)[nH]n1)N1CCN(Cc2ccc3c(c2)OCO3)CC1,83.19
11,CCOC(=O)CC(c1ccc(OC)c(OC)c1)c1c(O)n[nH]c1C (stereo not drawn),17.75
12,CCc1cn[nH]c1C1CCN(c2cc(C)c3cc(OC)ccc3n2)CC1,4.644
13,Cc1nnc(NCc2ccc(Cl)cc2)o1,21.04
14,CC[C@H](C)Nc1nccc(-c2cnc3sccn3c2=O)n1,-1.989
15,CCC(C)NC(=O)Nc1cccc(OC)c1 (stereo not drawn),-23.11
16,Cc1cc(C)nc(N2CCC(Cn3cc(C(=O)N(C)C)cn3)CC2)n1,9.732
17,CN1C(=O)C2(CCN(CC3CC3)CC2)c2ccccc21.O=C(O)C(F)(F)F,-19.06
18,O=C(c1cc(-c2ccco2)cs1)N1CCCC1,81.62
19,Cc1cc(C2CCC2)nc(N2CCC3(CCNC(=O)CC3)CC2)n1,19.37
20,Cc1ccc(CCCC(=O)N(C)CCN2CCOCC2)cc1,-37.37
21,Cc1cc(N2CCC(CC(N)=O)CC2)nc(-c2ccncc2)n1,23.93
22,COc1cccc(Nc2nc(-c3ccncc3)nc3c2CNCC3)c1.Cl,-3.556
23,c1ccc(CNc2ccccc2N2CCCC2)nc1,18.15
